# Measurements reported in a collection of fitness landscapes (doi:10.1016/j.celrep.2020.107928).
# In all, about 81,000 sequences were measured (“one-hybrid fitness for binding parS DNA”: median about -0.17, highest 2% from about 0.51 on). Many of the other results were omitted from the sample, so the highest values are more common in it than they were.
# B1: Caulobacter ParB omega fusion; a variant is named by its letters at X, in order, B8GW30 (parent)
# chain: MESVVVGEPGMSEGRRGLGRGLSALLGEVDAAPAQAPGEQLGGSREAPIEILQRNPDQPRRTFREEDLEDLSNSIREKGVLQPILVRPSPDTAGEYQIVAGERAWRAAQRAGLKTVPIMVRELDDLAVLEIGIIENVQRADLNVLEEALSYKVLMEKFERTQENIAQTIGKSXSHVANXMRLLXLPDEVQSYLVSGELTAXHARAIAAAADPVALAKQIIEGGLSVRETEALARKAPNLSAGKSKGGRPPRVKDTDTQALESDLSSVLGLDVSIDHRGSTGTLTITYATLEQLDDLCNRLTRGI
# Variants of: B1
# Assay: one-hybrid fitness for binding parS DNA (scaled: cognate 1, non-cognate 0); higher = stronger binding
# Details: with parS DNA site
# Outline: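 Fitness here means the log change in variant-to-wild-type read ratio between plasmids sequenced before and after selection. That scale was set so cognate equals 1 and non-cognate equals 0. The selection was a bacterial one-hybrid screen of Caulobacter ParB libraries, four specificity codons randomised, in E. coli USO carrying a HIS3 reporter with the site 19 bp from the promoter, grown 48 hours at 37°C on M9-minus-histidine with 0.1 mM IPTG and 5 mM 3-AT.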
row,Variant,one-hybrid fitness for binding parS DNA
1,HAQD,≤ 0.2
2,RGTG,0.78
3,RGTR,≤ 0.2
4,RGTP,≤ 0.2
5,RGTK,≤ 0.2
6,RGTS,0.863
7,RGTT,0.624
8,RGTH,≤ 0.2
9,RGTF,≤ 0.2
10,RGTC,0.695
11,RGTN,0.25
12,RGTD,≤ 0.2
13,RGTM,≤ 0.2
14,TYYF,≤ 0.2
15,PKPC,≤ 0.2
16,QSEI,≤ 0.2
17,CPAM,≤ 0.2
18,QILY,≤ 0.2
19,QADE,≤ 0.2
20,CSLA,≤ 0.2
21,RAVN,0.388
22,RAVC,0.851
23,RAKM,0.448

row,Variant,one-hybrid fitness for binding parS DNA
1,RAKR,≤ 0.2
2,RAVP,≤ 0.2
3,RAKC,0.91
4,CAPG,≤ 0.2
5,TVAL,≤ 0.2
6,SDKW,≤ 0.2
7,FVSL,≤ 0.2
8,KQRR,≤ 0.2
9,IVGT,≤ 0.2
10,LIKM,≤ 0.2
11,INCG,≤ 0.2
12,RTVT,0.879
13,RTVK,≤ 0.2
14,RTKT,0.74
15,RTKQ,≤ 0.2
16,RTVQ,≤ 0.2
17,RTKP,≤ 0.2
18,SPTS,≤ 0.2
19,AAYI,≤ 0.2
20,AFVR,≤ 0.2
21,SQAR,≤ 0.2
22,QSAW,≤ 0.2
23,RFVC,0.753

row,Variant,one-hybrid fitness for binding parS DNA
1,DFKC,≤ 0.2
2,NFKC,≤ 0.2
3,DFVC,≤ 0.2
4,NFVC,≤ 0.2
5,RFKC,0.991
6,ARWW,0.23
7,ICDS,≤ 0.2
8,HSSC,≤ 0.2
9,IVSG,0.263
10,STPM,≤ 0.2
11,SILY,≤ 0.2
12,RTAT,0.918
13,RTFT,0.911
14,RTFM,0.334
15,RTFQ,0.26
16,RTAQ,≤ 0.2
17,RTAR,≤ 0.2
18,EICA,≤ 0.2
19,RNHW,≤ 0.2
20,GQRT,≤ 0.2
21,LGMH,≤ 0.2
22,QVAS,≤ 0.2
23,RMAA,0.59

row,Variant,one-hybrid fitness for binding parS DNA
1,RGFA,0.215
2,REAA,≤ 0.2
3,RNAA,0.456
4,RMFA,0.61
5,NNVS,≤ 0.2
6,HPRW,≤ 0.2
7,RKGE,≤ 0.2
8,RIHS,0.97
9,RIHN,0.463
10,RIRD,≤ 0.2
11,RIWS,1.05
12,RILH,≤ 0.2
13,RIHD,≤ 0.2
14,RILS,1.04
15,RIWD,≤ 0.2
16,RILP,≤ 0.2
17,RIRS,0.874
18,RIRP,≤ 0.2
19,RIWP,0.223
20,YILC,≤ 0.2
21,NTNE,≤ 0.2
22,HGYW,≤ 0.2
23,PCLT,≤ 0.2

row,Variant,one-hybrid fitness for binding parS DNA
1,RIYN,0.476
2,RIYS,1.07
3,RIYH,≤ 0.2
4,VRVS,≤ 0.2
5,VYCV,≤ 0.2
6,VANG,≤ 0.2
7,RVKN,0.46
8,RVVP,≤ 0.2
9,RVKD,≤ 0.2
10,RVVT,0.795
11,RVKT,0.761
12,RVVH,≤ 0.2
13,SDSY,≤ 0.2
14,RRMV,≤ 0.2
15,RLHG,1.01
16,RIHY,0.461
17,RIHF,≤ 0.2
18,RSHG,1
19,RPHG,≤ 0.2
20,RIHG,1.02
21,RSHQ,≤ 0.2
22,RDHG,≤ 0.2
23,RLHQ,≤ 0.2

row,Variant,one-hybrid fitness for binding parS DNA
1,RCHG,0.994
2,RLHM,0.321
3,REHG,0.236
4,CRRT,≤ 0.2
5,TFGN,≤ 0.2
6,FDPG,≤ 0.2
7,QNIS,≤ 0.2
8,FWAR,≤ 0.2
9,TTPY,≤ 0.2
10,NYDR,≤ 0.2
11,DKHC,≤ 0.2
12,YHHS,≤ 0.2
13,RHCT,0.766
14,RHQT,0.853
15,RHGF,≤ 0.2
16,RHQK,≤ 0.2
17,RHGM,0.232
18,RHSF,≤ 0.2
19,RHGT,0.832
20,RHCN,0.381
21,RHCD,≤ 0.2
22,RHQF,≤ 0.2
23,RHSY,0.41

row,Variant,one-hybrid fitness for binding parS DNA
1,RHST,0.854
2,WKSA,≤ 0.2
3,NGKG,≤ 0.2
4,MLAT,≤ 0.2
5,AQPR,≤ 0.2
6,VSSM,≤ 0.2
7,GPRN,≤ 0.2
8,MTAN,≤ 0.2
9,FTMR,≤ 0.2
10,TSLA,≤ 0.2
11,VLVS,≤ 0.2
12,TYKP,≤ 0.2
13,SNHT,≤ 0.2
14,RHYK,≤ 0.2
15,RHYN,0.448
16,RHWK,≤ 0.2
17,RHYT,0.806
18,RHRM,0.277
19,RHRY,0.473
20,RHRT,0.788
21,RHWT,0.692
22,RHWR,≤ 0.2
23,ITCG,≤ 0.2

row,Variant,one-hybrid fitness for binding parS DNA
1,LTNS,≤ 0.2
2,TGVT,≤ 0.2
3,VSLW,≤ 0.2
4,SSDD,≤ 0.2
5,RLIQ,≤ 0.2
6,RLIF,≤ 0.2
7,RLIC,0.938
8,RLPR,≤ 0.2
9,RLPF,≤ 0.2
10,RLPC,0.681
11,SDVC,≤ 0.2
12,QSHD,≤ 0.2
13,RMNA,0.606
14,RMDA,0.572
15,SISG,≤ 0.2
16,RVQS,0.989
17,RVSP,≤ 0.2
18,RVQH,0.223
19,RVGS,0.954
20,RVGP,≤ 0.2
21,RVHN,0.425
22,RVSS,0.975
23,RVGH,≤ 0.2

row,Variant,one-hybrid fitness for binding parS DNA
1,RVHS,0.972
2,RVQD,≤ 0.2
3,RVHH,0.235
4,RVSN,0.426
5,IMHT,≤ 0.2
6,WTRR,≤ 0.2
7,ISNF,≤ 0.2
8,FYDL,≤ 0.2
9,IAGR,≤ 0.2
10,TAIN,≤ 0.2
11,RVYS,1.04
12,RVWN,0.478
13,RVCD,≤ 0.2
14,RVRN,0.409
15,RVCS,1.03
16,RVYH,0.263
17,RVWS,1.05
18,RVCH,≤ 0.2
19,RVYD,0.216
20,RVWD,0.212
21,RVRS,0.895
22,RVRD,≤ 0.2
